PKM2 act – PKM2 (human) enzyme activation. purified PKM2, Kinase-Glo ATP luminescence, activation; response scale: 0% is enzyme alone, no compound. 0.34% of 260,000 active. P14618. Potency, µM (doses to about 57.5 µM), for inactives: at the highest dose activation, usual class: activators. AID 1631; active = well fitted curve in the direction sought with a large enough effect; inconclusive = small, poorly fitted or top-dose-only effect, or another doubt; inactive = no such curve, though single readings can be large; an effect the other way counts as inactive or inconclusive; also: potency is read from the fitted curve at half-maximal effect; % is scaled to controls: 0 for no effect and ±100 for the full control effect; nearly all actives have a fitted effect of over 55% in size
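ATP formation by purified human PK-M2, quantified via coupled luciferase luminescence after 1 h at room temperature with 0.1 mM ADP and 0.5 mM PEP final.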
CtBP-E1A inh – CtBP/E1A binding inhibition | 0.49% of 340,000 active | activity change, % (test concentration not listed) | AID 651724 | AlphaScreen GST-E1A/His-CtBP binding, 1536-well; hits give low values; also: % is scaled to controls: 0 for no effect and ±100 for the full control effect
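AlphaScreen with 125 nM GST-E1A and 125 nM His-CtBP (5X stocks) in Tris pH 8.0, 300 mM NaCl, BSA, Tween 20, TCEP. Compounds preincubated 2 h at 37 deg C, then glutathione donor/nickel acceptor beads added for 1 h at 37 deg C in dark.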
MBNL1-CUG inh – inhibitors of human MBNL1 binding to CUG repeat RNA; AID 2675; Q9NR56; TR-FRET MBNL1-His/biotin-(CUG)12 binding, 665/545 ratio; 0.036% of 280,000 active; Potency, µM (titrated, usually from 57.5 µM), for inactives: at the highest dose activity change, negative = inhibition, actives largely listed as inhibitors; active = well fitted inhibition curve with a large enough effect in the signal ratio, with a control signal flat, not every such curve was filed as active; inconclusive = small, poorly fitted or top-dose-only effect, or effect the other way, or a change in a side signal; inactive = no such curve, though single readings can be large or run the other way; the % refers to the signal ratio; also: potency is read from the fitted curve at half-maximal effect; % is scaled to controls: 0 for no effect and ±100 for the full control effect
Target sequence (Q9NR56 whole entry, looked up): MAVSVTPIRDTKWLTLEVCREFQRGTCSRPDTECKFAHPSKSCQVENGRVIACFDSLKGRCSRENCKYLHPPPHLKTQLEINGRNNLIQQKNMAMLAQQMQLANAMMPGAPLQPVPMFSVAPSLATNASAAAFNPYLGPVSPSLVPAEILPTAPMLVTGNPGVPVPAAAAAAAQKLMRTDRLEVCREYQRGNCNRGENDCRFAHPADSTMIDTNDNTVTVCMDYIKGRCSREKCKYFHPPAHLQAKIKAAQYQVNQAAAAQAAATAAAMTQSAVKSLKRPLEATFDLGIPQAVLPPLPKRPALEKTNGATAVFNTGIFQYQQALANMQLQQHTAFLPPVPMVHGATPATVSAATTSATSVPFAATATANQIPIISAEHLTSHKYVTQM
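MBNL1-His + Biotin-(CUG)12, cpd titration 92 nM–58 uM; Tb anti-His Ab 0.055 ng/ul, SA-XL665 5 nM (final); 60 min RT; ratiometric 665/545 nm, Ex 340 nm; normalized to buffer and full-complex controls.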
Six1-Eya2 inh – Six1/Eya2 interaction inhibition | Q15475+O00167 | AlphaScreen GST-Six1/His-Eya2 binding, biochemical; hits give low values | activity change, % (concentration not given with the values) | 0.56% of 360,000 active | AID 651725; also: % is scaled to controls: 0 for no effect and ±100 for the full control effect
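AlphaScreen luminescence read after one hour at 37 °C in darkness. Pin-transferred compounds met GST-Six1 and His-Eya2 protein (5X stock 250 nM/500 nM) plus glutathione donor and Ni-chelate acceptor beads (5X, 50 ug/mL).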
HeLa tox – counter-screen for pyruvate kinase M2 activators: HeLa cytotoxicity. HeLa viability, CellTiter-Glo ATP luminescence, 24 h. shares compounds with PKM2 act. AID 1898. activity change, negative = cytotoxicity, % at 57.5 µM. 230 tested, under 10 active; active = well fitted curve in the direction sought with a large enough effect; inconclusive = small, poorly fitted or top-dose-only effect, or another doubt; inactive = no such curve, though single readings can be large; an effect the other way counts as inactive or inconclusive; also: % of control where 0% means no effect
An asterisk follows results filed as active; ? = inconclusive; · = not tested or not shown; [ ] = another dose, or the depositor's remark. Most compounds without a hit are left out; they make up all but 0.93% or so of the library. Rule as the data show it, unless noted: active = activity change below about -65%; inconclusive = mostly about -30% to -63%; inactive = weaker than that.

SMILES	PKM2 act	CtBP-E1A inh	MBNL1-CUG inh	Six1-Eya2 inh	HeLa tox
Cc1cc2c(s1)c1cnn(-c3ccccc3)c(=O)c1n2C	·	·	·	·	3
Cc1nc2ccc(S(=O)(=O)N3CCN(S(=O)(=O)c4c(F)cccc4F)CC3)cc2s1	·	·	·	·	-1
CCCC(=O)N1CCC1(C)C(=O)Nc1scc(C)c1C#N (configuration not stated)	·	3	·	4	·
CC(C)Nc1nc(-c2ccccn2)nc(-c2ccccc2)c1C#N	-4%	2	-1%	8	·
COC(=O)CSC1=C(C#N)C(c2ccccc2)CC(=O)N1 (configuration not stated)	-3%	7	0%	1	·
Cc1cccc(/C(N)=N/OC(=O)Cc2cccc3ccccc23)c1	0%	8	-6%	21	·
O=S(=O)(c1ccc2c(c1)OCCO2)N1CCCN(S(=O)(=O)c2c(F)cccc2F)CC1	·	·	·	·	-13
O=C(Oc1ccc(C(=S)N2CCCCC2)cc1)c1ccccc1	2%	-22	-3%	-26	·
CN1CCOc2ccc(S(=O)(=O)N3CCN(S(=O)(=O)c4c(F)cccc4F)CC3)cc21	·	·	·	·	4
O=S(=O)(NCC1CN(S(=O)(=O)c2c(F)cccc2F)C1)c1ccc2c(c1)OCCO2	·	·	·	·	-6
COc1cc2cc(C#N)c(SCC(=O)Nc3cc(C)on3)nc2cc1OC	0.22µM*	-17	23%	-5	-5
Cc1ccc(S(=O)(=O)CCC(=O)Nc2nc(-c3cccnc3)cs2)cc1	·	6	8%	1	·
O=C(O)c1ccc2cccnc2c1O	-20%	-16	-14%	-16	·
COc1ccc(COC2OC[C@]3(C)[C@H]4C5=C(CN3C(=O)OC(C)(C)C)[C@H](C)C(CO)C(CO)C5CC[C@@H]24)cc1 (some centres not stated)	0%	·	·	·	·
Cc1oc(=O)c(NC(=O)c2ccc(Cl)cc2)cc1C(=O)c1ccccc1	6.3µM*	-7	-11%	-3	2
COC(=O)c1c(NC(=O)CCc2ccc(C)o2)sc(C)c1C	7.9µM*	0	4%	-5	-1
CCC(=O)N(C)C[C@H]1Oc2ncc(C#Cc3cccnc3)cc2C(=O)N([C@@H](C)CO)C[C@@H]1C	·	-7	·	-2	·
CCc1cc2c(s1)c1cnn(Cc3ccccc3F)c(=O)c1n2C	·	·	·	·	?
O=C(CN1C(=O)N/C(=C\c2cccn2-c2cccc(C(=O)O)c2)C1=O)Nc1ccccc1F	·	·	·	·	-4
Cc1oc(=O)c(NC(=O)c2ccccc2)cc1C(=O)c1ccccc1	28%	5	5%	-1	·
O=C(Oc1ccc(C(=S)N2CCOCC2)cc1)c1cc([N+](=O)[O-])cc([N+](=O)[O-])c1	·	11	?	-2	·
CCCCCCCCCCCCCCCC(=O)OC(CO)CO	2%	·	·	·	·
CCOc1ccc(C(=O)N2CCN(Cc3ccccc3)CC2)cc1	5.6µM*	1	-6%	0	0
Cc1cc2c(s1)c1cnn(Cc3ccccc3)c(=O)c1n2C	·	·	·	·	3
COc1ccc(C2OC(CCc3ccccc3)CC3=C2C(=O)OC(C)(C)O3)cc1 (configuration not stated)	·	0	·	4	·
SMILES	PKM2 act	CtBP-E1A inh	MBNL1-CUG inh	Six1-Eya2 inh	HeLa tox
COc1cc2c(cc1OC)C1O[C@](CCCCN3C(=O)c4ccccc4C3=O)(C2)Oc2cc(C)n(Cc3ccccc3)c(=O)c21	0%[11.5 µM]	·	1%[11.5 µM]	·	·
CC1(C)CCc2cc(S(=O)(=O)N3CCN(S(=O)(=O)c4c(F)cccc4F)CC3)ccc2O1	·	·	·	·	-21
COc1cc(OC)c(C(=O)Nc2cc(S(=O)(=O)N3CCOCC3)ccc2N2CCOCC2)cc1OC	·	-1	·	2	·
CCN(CC)CCn1c(-c2ccccc2)nc2c(NCCOC)nc(C)nc21	-2%	·	·	·	·
COc1cc2nc3c(c([Si](C)(C)C(C)(C)C)c2cc1OC)Cn1c-3cccc1=O	-1%	·	·	·	·
O=S(=O)(c1ccc2c(c1)OCCO2)N1CCN(S(=O)(=O)c2c(F)cccc2F)CC1	·	·	·	·	?
Cc1ccc2nc(-c3ccc(C#N)cc3)c(Cc3ccccc3C(F)(F)F)n2c1	·	-1	·	-2	·
CN1OC[C@@H]2CN(S(=O)(=O)c3cccc(C(F)(F)F)c3)[C@H](c3ccc(-c4cccnc4)cc3)C[C@@H]21	·	-24	·	11	·
CC(=O)N1CCOc2ccc(S(=O)(=O)N3CCCCC3)cc21	·	1	3%	1	·
CC1(C(=O)NCc2cccc3ccccc23)CCN1C(=O)Cc1ccc(-c2ccccc2)cc1 (configuration not stated)	·	-2	·	-3	·
NS(=O)(=O)c1ccc(CCNc2nn3c(-c4cccc(OC(F)(F)F)c4)cnc3s2)cc1	·	-15	·	-23	·
COc1ccc(NC(=O)N2CCc3nc(-c4ccc(OC)cc4C)c4c(c3C2)CO[C@@H](c2ccccc2)C4)cc1	0%[11.5 µM]	·	·	·	·
COCCOC(=O)c1c(C)nc(SCC(=O)Nc2ccc(OC)cc2)c(C#N)c1-c1ccco1	4%	-2	228%	-5	·
COc1ccccc1S(=O)(=O)N(C)C[C@@H]1OCc2cn(nn2)CCCC(=O)N([C@@H](C)CO)C[C@H]1C	·	-9	·	4	·
O=[N+]([O-])c1ccc(Sc2cccc3cccnc23)cc1	3%	-17	?	-18	·
CC(=O)N1N=C(c2ccncc2)CC1c1ccccc1O (configuration not stated)	4.5µM*	·	16%	1	-4
Cc1cc2c(s1)c1cnn(Cc3ccc(F)cc3)c(=O)c1n2C	·	·	·	·	6
Cc1nnc(C)n1/N=C/c1c(O)ccc2ccccc12	·	·	12%	-2	·
FC(F)c1nc2ccccc2[nH]1	-3%	-25	23%	11	·
Cc1ccc(S(=O)(=O)N2CCCN(S(=O)(=O)c3ccc4ccccc4c3)CC2)cc1	0.71µM*	10	-1%	3	-18
CC(=O)Nc1cc2c(s1)c1cnn(Cc3ccccc3F)c(=O)c1n2C	·	·	·	·	2
Cc1ccc(NS(=O)(=O)c2ccc3c(c2)oc(=O)n3C)cc1C	·	3	-12%	2	·
COc1cccc(S(=O)(=O)N2CCN(S(=O)(=O)c3ccc4c(c3)OCCO4)CC2)c1	·	·	·	·	2
CC(C)Sc1nc2c([nH]1)c(=N)ncn2Cc1ccccc1	14µM*	-15	-2%	7	-1
C/C(=N\NC(=O)c1cc2ccccc2cc1O)c1ccc(C)o1	-15%	5	18%	0	·
NCCCCNCCCN	-10%	5	-10%	1	·
S=C(c1ccc(-c2ccc(Cl)cc2Cl)o1)N1CCCC1	8.9µM*	·	15%	-2	5
CCN1C(=O)c2cccc3c(S(=O)(=O)Nc4ccccc4)ccc1c23	4µM*	1	?	11	?
O=S(=O)(c1ccc2ccccc2c1)N1CCN(S(=O)(=O)c2c(F)cccc2F)CC1	·	·	·	·	?

High-throughput results from PubChem BioAssay.
